# Out of some 360,000 compounds screened, about 620 (0.17%) were called active. The sample as a whole holds a higher share of actives than the screen did. A number with no mark means an inactive call.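 The calls were made as follows: active = inhibition above a per-campaign cutoff, the mean of all compounds plus 3 SD (cut at about 60% in these data); inactive = the rest.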
# Target: Nuclear receptor coactivator 3 (Homo sapiens) (UniProt Q9Y6Q9)
# Experiment: NCOA3 GAL4-fusion reporter inhibition – cell-based, luminescence, primary screen (AID 588352);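 also: 0% = DMSO-treated cells and 100% = gossypol-treated cells at 36 µM; higher means less SRC3-driven luciferase light from the GAL4 reporter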
# Details: HEK293 GAL4-SRC3 luciferase reporter, at 3.6 µM, hits give high values
# Sequence of Nuclear receptor coactivator 3 (Homo sapiens) (Q9Y6Q9 whole entry, looked up, the tested form may be a part): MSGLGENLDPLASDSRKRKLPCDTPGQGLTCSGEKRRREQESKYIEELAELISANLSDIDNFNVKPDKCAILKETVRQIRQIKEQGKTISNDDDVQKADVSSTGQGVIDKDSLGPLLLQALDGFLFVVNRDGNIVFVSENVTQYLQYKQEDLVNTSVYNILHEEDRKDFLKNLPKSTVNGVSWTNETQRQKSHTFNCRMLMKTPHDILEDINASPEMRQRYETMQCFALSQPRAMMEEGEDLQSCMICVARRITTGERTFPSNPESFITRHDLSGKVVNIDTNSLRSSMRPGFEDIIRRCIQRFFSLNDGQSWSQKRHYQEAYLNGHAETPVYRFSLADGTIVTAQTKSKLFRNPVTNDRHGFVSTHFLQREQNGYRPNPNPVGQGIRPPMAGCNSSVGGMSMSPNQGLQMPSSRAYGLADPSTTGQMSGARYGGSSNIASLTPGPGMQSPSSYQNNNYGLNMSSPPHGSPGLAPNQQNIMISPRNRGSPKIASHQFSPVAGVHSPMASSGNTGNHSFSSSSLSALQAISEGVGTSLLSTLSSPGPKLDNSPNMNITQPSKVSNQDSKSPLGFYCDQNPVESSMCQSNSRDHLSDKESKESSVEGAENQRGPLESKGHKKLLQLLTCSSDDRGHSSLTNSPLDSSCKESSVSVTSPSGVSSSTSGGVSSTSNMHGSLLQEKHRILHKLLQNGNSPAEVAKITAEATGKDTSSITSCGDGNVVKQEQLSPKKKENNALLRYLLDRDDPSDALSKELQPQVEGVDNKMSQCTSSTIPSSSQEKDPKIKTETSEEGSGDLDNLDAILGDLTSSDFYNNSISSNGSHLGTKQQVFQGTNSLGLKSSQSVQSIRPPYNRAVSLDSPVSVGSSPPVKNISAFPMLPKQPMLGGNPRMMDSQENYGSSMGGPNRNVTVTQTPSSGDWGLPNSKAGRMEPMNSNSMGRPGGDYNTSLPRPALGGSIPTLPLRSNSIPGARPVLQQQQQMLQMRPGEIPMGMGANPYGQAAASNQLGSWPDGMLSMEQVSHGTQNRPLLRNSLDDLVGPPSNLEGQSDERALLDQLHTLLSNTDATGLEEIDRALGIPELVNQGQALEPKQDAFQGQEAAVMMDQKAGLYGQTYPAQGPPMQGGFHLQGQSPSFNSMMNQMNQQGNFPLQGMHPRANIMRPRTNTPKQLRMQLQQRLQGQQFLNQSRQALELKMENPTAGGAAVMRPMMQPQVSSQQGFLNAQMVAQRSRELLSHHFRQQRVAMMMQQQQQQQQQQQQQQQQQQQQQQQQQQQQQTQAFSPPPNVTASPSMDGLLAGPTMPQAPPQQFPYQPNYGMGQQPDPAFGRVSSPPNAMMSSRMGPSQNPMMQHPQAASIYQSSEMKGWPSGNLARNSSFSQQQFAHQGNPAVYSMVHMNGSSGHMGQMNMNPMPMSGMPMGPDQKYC
row,SMILES,inhibition
1,COC(=O)/C(=C1\Oc2ccc(C(C)(C)C)cc2S1)C(F)(F)F,5.95%
2,CC(C)(CSc1nncn1/N=C/c1ccco1)NS(=O)(=O)c1ccc(Cl)cc1,0.37%
3,Brc1ccc2nc(-c3ccccc3)c(Cc3ccccc3)n2c1,-38.3%
4,COc1cc(OC)cc(-c2c(-c3cccs3)c3cc(-c4ccc(OC)cc4F)ccc3n2C)c1,-12.6%
5,CC(C)[C@@H](C(=O)OCC(=O)c1ccc2c(c1)NC(=O)CO2)N1C(=O)c2ccccc2C1=O,-6.83%
6,Cc1c(CN2CCC(CO)(CCOc3ccccc3)CC2)[nH]c2ccc(Cl)cc12,-36.5%
7,COc1ccc(Nc2ncnc3ccc(Br)cc23)c(OC)c1,82% (active)
8,FC(F)(F)c1cccc(-c2nc(COc3ccc(Cl)cc3Cl)no2)c1,12.2%
9,Cc1cccc(Cn2cnc3c(N)c(C)c(C)cc32)c1,8.42%
10,Cc1ccc(NC(=O)CCC(=O)N/N=C/c2ccco2)c(C)c1,16.4%
11,CCCNC(=O)c1ccc(N2CCC3(CC2)CC(c2ccc(Cl)cc2)=NO3)c([N+](=O)[O-])c1,0.35%
12,CCCNC(=O)C1(C)CCCN(C(=O)c2cccc(OC(C)=O)c2C)C1 (stereo unspecified),-10.9%
13,CC1(C(=O)O)CCCN(C(=O)/C=C/c2ccccc2)C1 (stereo unspecified),-1.88%
14,Cc1ccc(/C=N/NC(=O)C(NC(=O)c2ccccc2)c2n[nH]c(=O)c3ccccc23)cc1 (stereo unspecified),-30.1%
15,O=c1[nH]n2c(=O)c3c([nH]c2c1N=Nc1ccccc1)CCC3,-2.3%
16,O=C1NC(=Nc2ccc(Cl)cc2)SC1Cc1cccc(Cl)c1Cl (stereo unspecified),11.5%
17,CC(=O)NN=C(C)c1ccc(NC(=O)C2CC2)cc1,0.05%
18,CCNC(=O)NC(=O)C(C)OC(=O)C1CCN(S(=O)(=O)c2ccccc2F)CC1 (stereo unspecified),18.3%
19,CC(C)OC(=O)c1cc(NC(=O)C2C3CCC(O3)C2C(=O)O)cc(C(=O)OC(C)C)c1 (stereo unspecified),6.46%
20,CCCCCCCCn1c2c(c(=N)c3c1CCC3)CCCC2,80% (active)
21,COc1ccc(OC)c(NC(=O)CN(C)CCOc2ccc(Br)cc2)c1,4.03%
22,O=S(=O)(Cc1nnnn1-c1ccc(Br)cc1)c1ccc(F)cc1,-7.02%
23,O=C(NC(Nc1nc2ccc([N+](=O)[O-])cc2s1)(C(F)(F)F)C(F)(F)F)c1ccccc1,76.7% (active)
24,COc1cccc(Nc2nnc(SCC(=O)N3CC(C)OC(C)C3)s2)c1 (stereo unspecified),-8.99%
25,Cc1nc2c(ncn2-c2ccccc2)c(=O)n1NC(=O)CN1CCCC1,6.67%
26,Cc1cccc(N2C(=O)SC(SC(=Nc3ccccc3)Nc3ccccc3)C2=O)c1 (stereo unspecified),-7.91%

# Source: PubChem BioAssay AID588352 (The Scripps Research Institute Molecular Screening Center, 2011)
